# Article PMC7862700, “An all-to-all approach to the identification of sequence-specific readers for epigenetic DNA modifications on cytosine”
# Experiments:
# Experiment in all cases: DAPPL (digital affinity profiling via proximity ligation, sequencing); 10 mM Tris-HCl pH 7.5, 50 mM NaCl, 1 mM DTT, 4% glycerol, room temperature, 30 min; GST-TFs on glutathione beads, 16-mer random dsDNA library, 0.1% formaldehyde crosslink after washing; high values mean tight binding
# FLI1 = target: T1, FLI1 (Homo sapiens, UniProt Q01543 1-452); settings: protein: recombinant; tags: N-terminal GST; dsDNA, one strand shown
# T1 sequence: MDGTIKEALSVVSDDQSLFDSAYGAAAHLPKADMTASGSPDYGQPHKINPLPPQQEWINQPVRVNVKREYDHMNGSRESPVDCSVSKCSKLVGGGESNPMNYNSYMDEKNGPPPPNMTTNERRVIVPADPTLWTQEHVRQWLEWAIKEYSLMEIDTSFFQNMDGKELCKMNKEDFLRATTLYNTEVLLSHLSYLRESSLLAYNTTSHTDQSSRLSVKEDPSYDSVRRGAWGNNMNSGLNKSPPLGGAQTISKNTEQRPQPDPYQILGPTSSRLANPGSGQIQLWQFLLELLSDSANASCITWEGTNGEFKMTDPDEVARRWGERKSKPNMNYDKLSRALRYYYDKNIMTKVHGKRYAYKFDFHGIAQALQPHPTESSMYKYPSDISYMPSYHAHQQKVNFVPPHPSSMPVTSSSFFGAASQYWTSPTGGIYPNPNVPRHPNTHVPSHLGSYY
# In short: (§1)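 Each value of binding signal is a hexamer's read frequency for a factor divided by the same hexamer's frequency in the tag-only sample. Barcoded, bead-captured GST fusions of human transcription factors made in yeast were pooled with that sample and incubated with 200 nmole of a random double-stranded 16-mer DNA library in Tris/NaCl/DTT/glycerol buffer at room temperature for 30 min. Washing, 0.1% formaldehyde crosslinking, proximity ligation, PCR and Illumina NextSeq500 sequencing followed.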
# ELK1 = target: T2, ELK1 (Homo sapiens, UniProt P19419 1-428); settings: protein: recombinant; tags: N-terminal GST; dsDNA, one strand shown
# T2 sequence: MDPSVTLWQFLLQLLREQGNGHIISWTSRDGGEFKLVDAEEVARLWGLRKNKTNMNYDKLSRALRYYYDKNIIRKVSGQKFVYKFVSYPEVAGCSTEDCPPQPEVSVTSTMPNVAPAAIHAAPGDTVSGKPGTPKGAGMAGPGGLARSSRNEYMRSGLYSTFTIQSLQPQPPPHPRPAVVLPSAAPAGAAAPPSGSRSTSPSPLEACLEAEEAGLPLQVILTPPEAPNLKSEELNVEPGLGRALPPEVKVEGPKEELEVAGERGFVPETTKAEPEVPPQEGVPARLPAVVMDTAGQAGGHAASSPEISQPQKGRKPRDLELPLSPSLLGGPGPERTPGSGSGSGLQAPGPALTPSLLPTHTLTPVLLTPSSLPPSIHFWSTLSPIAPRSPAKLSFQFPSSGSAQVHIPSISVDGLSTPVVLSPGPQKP
# In short: as §1
# GABPA = target: T3, GABPA (Homo sapiens, UniProt Q06546 1-454); settings: protein: recombinant; tags: N-terminal GST; dsDNA, one strand shown
# T3 sequence: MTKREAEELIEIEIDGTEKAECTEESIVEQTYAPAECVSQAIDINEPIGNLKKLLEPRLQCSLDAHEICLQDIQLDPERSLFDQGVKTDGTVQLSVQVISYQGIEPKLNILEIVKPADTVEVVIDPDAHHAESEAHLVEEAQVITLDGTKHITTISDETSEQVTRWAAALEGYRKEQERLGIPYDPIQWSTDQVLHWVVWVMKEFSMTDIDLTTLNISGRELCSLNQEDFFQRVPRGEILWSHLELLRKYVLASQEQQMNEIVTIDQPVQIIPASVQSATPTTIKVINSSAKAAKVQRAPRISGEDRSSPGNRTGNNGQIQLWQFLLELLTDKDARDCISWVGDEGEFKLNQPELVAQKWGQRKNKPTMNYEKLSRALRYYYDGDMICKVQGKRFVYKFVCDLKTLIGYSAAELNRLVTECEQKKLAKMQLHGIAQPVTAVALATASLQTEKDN
# In short: as §1
# ERG = target: T4, ERG (Homo sapiens, UniProt P11308 1-479); settings: protein: recombinant; tags: N-terminal GST; dsDNA, one strand shown
# T4 sequence: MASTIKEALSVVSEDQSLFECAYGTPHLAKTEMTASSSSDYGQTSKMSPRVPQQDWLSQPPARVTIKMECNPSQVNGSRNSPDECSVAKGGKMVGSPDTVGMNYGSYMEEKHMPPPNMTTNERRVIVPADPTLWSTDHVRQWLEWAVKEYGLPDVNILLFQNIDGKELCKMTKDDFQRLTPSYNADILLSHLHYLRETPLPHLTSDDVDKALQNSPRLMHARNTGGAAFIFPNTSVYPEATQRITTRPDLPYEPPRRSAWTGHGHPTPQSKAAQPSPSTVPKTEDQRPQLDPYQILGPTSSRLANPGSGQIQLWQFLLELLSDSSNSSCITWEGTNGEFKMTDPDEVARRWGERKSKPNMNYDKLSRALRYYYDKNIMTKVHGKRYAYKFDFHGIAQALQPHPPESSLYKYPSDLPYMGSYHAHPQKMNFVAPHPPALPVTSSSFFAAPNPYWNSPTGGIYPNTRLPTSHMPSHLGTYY
# In short: as §1
# ELF1 = ELF1 (Homo sapiens, UniProt P32519 1-619); settings: protein: recombinant; tags: N-terminal GST; dsDNA, one strand shown
# In short: as §1
# EHF = target: T5, EHF (Homo sapiens, UniProt Q9NZC4 1-300); settings: protein: recombinant; tags: N-terminal GST; dsDNA, one strand shown
# T5 sequence: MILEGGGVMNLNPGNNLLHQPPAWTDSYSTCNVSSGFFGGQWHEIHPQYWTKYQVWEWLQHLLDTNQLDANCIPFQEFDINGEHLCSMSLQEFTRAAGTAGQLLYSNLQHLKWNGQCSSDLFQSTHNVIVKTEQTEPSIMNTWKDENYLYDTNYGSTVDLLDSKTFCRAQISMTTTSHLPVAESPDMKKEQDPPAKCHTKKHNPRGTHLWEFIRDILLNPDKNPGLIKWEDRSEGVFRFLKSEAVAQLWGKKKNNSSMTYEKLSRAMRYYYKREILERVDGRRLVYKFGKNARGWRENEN
# In short: as §1
# SPI1 = SPI1 (Homo sapiens, UniProt P17947 1-270); settings: protein: recombinant; tags: N-terminal GST; dsDNA, one strand shown
# In short: as §1
# SPIB = SPIB (Homo sapiens, UniProt Q01892 1-262); settings: protein: recombinant; tags: N-terminal GST; dsDNA, one strand shown
# In short: as §1
# ELK3 = target: T6, ELK3 (Homo sapiens, UniProt P41970 1-407); settings: protein: recombinant; tags: N-terminal GST; dsDNA, one strand shown
# T6 sequence: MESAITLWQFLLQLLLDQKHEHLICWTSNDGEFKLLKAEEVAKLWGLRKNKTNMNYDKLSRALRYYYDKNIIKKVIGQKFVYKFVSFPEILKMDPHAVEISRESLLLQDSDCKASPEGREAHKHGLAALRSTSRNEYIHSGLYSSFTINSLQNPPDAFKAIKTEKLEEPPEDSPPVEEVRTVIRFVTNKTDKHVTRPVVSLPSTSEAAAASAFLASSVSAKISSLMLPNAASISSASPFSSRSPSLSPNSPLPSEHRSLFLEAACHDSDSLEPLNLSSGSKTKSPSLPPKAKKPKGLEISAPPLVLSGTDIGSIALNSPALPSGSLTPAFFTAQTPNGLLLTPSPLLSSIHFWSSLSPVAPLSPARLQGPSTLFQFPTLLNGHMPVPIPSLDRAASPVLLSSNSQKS
# In short: as §1
# FEV = target: T7, FEV (Homo sapiens, UniProt Q99581 1-238); settings: protein: recombinant; tags: N-terminal GST; dsDNA, one strand shown
# T7 sequence: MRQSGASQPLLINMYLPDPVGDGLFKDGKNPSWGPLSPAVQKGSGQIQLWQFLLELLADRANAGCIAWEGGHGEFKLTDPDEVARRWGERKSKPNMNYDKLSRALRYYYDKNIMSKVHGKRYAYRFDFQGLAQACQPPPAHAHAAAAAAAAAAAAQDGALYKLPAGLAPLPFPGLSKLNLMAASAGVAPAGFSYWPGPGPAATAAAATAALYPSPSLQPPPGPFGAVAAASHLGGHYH
# In short: as §1
# ETV5 = ETV5 (Homo sapiens, UniProt P41161 1-510); settings: protein: recombinant; tags: N-terminal GST; dsDNA, one strand shown
# In short: as §1
# HSF1 = HSF1 (Homo sapiens, UniProt Q00613 1-529); settings: protein: recombinant; tags: N-terminal GST; chain copies: 3; dsDNA, one strand shown
# In short: as §1
# SPIC = target: T8, SPIC (Homo sapiens, UniProt Q8N5J4 1-248); settings: protein: recombinant; tags: N-terminal GST; dsDNA, one strand shown
# T8 sequence: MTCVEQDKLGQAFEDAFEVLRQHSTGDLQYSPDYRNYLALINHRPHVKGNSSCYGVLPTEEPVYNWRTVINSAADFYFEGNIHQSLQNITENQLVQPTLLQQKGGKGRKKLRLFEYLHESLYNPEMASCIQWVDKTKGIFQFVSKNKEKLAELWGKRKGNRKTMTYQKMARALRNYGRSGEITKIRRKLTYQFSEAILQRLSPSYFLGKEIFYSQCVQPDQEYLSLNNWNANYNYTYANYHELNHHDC
# In short: as §1
# ELF4 = ELF4 (Homo sapiens, UniProt Q99607 1-663); settings: protein: recombinant; tags: N-terminal GST; dsDNA, one strand shown
# In short: as §1
# ELK4 = target: T9, ELK4 (Homo sapiens, UniProt P28324-2 1-405); settings: protein: recombinant; tags: N-terminal GST; dsDNA, one strand shown
# T9 sequence: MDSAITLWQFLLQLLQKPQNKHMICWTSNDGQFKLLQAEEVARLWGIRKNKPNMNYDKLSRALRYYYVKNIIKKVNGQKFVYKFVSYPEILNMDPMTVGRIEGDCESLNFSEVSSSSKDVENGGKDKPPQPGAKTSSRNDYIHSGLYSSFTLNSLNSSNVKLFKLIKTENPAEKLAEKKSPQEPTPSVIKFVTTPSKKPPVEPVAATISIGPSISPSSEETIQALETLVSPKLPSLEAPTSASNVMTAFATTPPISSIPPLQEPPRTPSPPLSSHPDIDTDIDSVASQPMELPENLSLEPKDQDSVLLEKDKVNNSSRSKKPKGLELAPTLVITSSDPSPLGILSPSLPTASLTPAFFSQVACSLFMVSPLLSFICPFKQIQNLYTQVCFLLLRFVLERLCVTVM
# In short: as §1
# ETV2 = target: T10, ETV2 (Homo sapiens, UniProt O00321 1-342); settings: protein: recombinant; tags: N-terminal GST; dsDNA, one strand shown
# T10 sequence: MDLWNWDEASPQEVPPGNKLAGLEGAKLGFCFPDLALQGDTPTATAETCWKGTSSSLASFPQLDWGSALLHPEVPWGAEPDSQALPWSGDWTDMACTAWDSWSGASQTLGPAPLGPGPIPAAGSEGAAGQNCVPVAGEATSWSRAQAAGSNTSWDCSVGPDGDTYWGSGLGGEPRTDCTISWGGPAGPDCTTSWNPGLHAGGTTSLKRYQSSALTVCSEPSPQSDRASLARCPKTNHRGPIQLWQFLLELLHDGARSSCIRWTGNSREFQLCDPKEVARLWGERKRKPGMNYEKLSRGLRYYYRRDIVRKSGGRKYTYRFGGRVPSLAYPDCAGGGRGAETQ
# In short: as §1
# ELF3 = target: T11, ELF3 (Homo sapiens, UniProt P78545 1-371); settings: protein: recombinant; tags: N-terminal GST; dsDNA, one strand shown
# T11 sequence: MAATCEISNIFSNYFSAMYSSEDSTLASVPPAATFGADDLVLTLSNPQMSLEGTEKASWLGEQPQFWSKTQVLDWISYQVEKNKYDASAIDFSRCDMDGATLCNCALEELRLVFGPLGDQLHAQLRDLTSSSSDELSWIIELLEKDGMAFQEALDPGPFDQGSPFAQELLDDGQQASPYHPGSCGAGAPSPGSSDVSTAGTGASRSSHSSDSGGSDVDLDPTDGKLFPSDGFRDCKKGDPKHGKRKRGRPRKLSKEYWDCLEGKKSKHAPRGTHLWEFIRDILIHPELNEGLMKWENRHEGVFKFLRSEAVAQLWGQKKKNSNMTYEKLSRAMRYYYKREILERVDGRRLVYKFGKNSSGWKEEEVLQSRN
# In short: as §1
# CRX = CRX (Homo sapiens, UniProt O43186 1-299); settings: protein: recombinant; tags: N-terminal GST; dsDNA, one strand shown
# In short: as §1
# ETV1 = ETV1 (Homo sapiens, UniProt P50549 1-477); settings: protein: recombinant; tags: N-terminal GST; dsDNA, one strand shown
# In short: as §1
# ETV5, sequence (P41161 whole entry): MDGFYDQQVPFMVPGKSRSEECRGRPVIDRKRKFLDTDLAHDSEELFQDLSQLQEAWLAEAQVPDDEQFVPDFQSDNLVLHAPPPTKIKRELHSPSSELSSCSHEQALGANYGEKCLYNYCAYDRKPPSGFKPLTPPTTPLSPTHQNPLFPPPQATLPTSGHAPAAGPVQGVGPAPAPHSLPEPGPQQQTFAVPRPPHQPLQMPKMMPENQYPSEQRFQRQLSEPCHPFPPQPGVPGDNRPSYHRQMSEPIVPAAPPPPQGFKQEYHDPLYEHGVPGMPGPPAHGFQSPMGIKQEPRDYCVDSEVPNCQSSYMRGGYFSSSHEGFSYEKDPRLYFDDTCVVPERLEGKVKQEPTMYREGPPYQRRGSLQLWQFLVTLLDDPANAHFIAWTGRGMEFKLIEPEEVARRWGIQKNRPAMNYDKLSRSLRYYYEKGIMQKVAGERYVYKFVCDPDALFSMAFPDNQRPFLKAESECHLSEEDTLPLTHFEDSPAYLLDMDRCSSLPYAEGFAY
# ELF4, sequence (Q99607 whole entry): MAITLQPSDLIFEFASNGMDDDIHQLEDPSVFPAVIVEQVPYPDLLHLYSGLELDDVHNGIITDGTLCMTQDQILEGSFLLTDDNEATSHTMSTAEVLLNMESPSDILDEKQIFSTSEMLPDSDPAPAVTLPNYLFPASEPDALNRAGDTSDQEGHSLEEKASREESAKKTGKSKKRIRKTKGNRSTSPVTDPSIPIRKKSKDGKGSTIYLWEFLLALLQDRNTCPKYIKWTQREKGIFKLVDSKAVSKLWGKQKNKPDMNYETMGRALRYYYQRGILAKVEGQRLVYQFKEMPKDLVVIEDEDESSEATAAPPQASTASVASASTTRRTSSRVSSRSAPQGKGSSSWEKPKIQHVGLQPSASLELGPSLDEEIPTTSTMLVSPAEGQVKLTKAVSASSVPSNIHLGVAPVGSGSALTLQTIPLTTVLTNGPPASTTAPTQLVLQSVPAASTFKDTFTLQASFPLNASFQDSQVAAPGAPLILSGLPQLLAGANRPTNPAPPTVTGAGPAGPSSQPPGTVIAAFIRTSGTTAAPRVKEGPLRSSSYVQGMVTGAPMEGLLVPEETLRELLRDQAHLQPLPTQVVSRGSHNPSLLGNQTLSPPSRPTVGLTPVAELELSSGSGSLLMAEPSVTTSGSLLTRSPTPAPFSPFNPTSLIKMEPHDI
# SPIB, sequence (Q01892 whole entry): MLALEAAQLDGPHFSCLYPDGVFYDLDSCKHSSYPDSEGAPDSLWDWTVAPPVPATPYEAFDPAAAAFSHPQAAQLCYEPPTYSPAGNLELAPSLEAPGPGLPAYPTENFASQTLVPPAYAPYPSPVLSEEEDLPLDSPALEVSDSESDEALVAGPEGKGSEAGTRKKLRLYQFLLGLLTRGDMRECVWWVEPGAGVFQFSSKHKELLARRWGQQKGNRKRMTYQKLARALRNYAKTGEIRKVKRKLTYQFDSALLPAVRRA
# CRX, sequence (O43186 whole entry): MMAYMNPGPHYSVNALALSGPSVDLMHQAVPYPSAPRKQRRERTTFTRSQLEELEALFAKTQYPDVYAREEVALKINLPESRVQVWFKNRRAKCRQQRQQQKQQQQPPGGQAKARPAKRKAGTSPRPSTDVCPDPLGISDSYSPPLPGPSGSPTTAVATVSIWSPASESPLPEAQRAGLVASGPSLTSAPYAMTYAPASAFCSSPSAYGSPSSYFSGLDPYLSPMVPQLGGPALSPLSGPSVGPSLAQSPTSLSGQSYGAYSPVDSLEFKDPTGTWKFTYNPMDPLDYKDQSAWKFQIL
# ELF1, sequence (P32519 whole entry): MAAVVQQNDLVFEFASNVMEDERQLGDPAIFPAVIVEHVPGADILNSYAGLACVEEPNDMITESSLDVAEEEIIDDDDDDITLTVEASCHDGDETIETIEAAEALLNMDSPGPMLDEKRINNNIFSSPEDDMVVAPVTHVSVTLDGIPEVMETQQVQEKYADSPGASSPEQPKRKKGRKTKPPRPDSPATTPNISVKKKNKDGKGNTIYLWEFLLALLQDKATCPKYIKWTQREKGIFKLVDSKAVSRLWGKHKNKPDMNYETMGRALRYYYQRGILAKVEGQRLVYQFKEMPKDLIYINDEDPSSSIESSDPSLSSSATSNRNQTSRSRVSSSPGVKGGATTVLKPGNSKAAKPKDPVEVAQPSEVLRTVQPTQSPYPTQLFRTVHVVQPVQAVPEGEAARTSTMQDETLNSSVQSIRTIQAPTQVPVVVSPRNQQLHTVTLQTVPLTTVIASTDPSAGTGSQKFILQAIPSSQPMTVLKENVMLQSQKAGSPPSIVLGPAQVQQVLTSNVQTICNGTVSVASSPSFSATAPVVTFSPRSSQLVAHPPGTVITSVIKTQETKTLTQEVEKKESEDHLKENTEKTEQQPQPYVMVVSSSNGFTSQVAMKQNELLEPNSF
# ETV1, sequence (P50549 whole entry): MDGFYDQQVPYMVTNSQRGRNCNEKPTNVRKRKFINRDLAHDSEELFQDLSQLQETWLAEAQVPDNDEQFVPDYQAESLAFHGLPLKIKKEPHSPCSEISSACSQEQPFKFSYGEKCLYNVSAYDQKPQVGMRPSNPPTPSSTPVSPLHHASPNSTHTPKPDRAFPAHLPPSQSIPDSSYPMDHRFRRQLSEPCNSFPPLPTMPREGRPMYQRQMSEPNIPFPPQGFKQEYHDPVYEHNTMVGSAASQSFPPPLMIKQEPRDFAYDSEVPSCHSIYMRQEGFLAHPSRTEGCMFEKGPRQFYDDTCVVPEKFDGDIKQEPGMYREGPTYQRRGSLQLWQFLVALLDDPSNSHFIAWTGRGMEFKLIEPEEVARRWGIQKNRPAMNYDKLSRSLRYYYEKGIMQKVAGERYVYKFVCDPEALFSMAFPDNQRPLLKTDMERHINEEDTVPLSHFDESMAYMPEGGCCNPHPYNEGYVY
# HSF1, sequence (Q00613 whole entry): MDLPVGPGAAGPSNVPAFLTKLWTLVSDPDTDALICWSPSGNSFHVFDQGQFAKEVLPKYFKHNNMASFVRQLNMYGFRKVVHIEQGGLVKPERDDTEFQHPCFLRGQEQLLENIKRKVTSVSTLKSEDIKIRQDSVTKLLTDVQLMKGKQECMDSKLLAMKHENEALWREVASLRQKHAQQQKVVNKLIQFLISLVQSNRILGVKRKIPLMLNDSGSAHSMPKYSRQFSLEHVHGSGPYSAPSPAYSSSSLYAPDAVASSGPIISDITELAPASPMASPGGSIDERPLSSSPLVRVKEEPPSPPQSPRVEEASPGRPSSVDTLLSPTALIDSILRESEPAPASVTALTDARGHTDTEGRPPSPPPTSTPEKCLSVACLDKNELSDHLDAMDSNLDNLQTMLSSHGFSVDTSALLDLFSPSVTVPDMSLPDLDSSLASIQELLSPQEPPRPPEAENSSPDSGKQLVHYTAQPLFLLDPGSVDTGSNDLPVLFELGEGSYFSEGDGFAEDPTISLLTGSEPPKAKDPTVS
sequence,measurement,setting,value
GTAAAC,binding signal,FLI1,"1.16 fold enrichment (6-mer frequency, TF over GST control)"
same,binding signal,ELK1,"1.26 fold enrichment (6-mer frequency, TF over GST control)"
same,binding signal,GABPA,"1.26 fold enrichment (6-mer frequency, TF over GST control)"
same,binding signal,ERG,"1.19 fold enrichment (6-mer frequency, TF over GST control)"
same,binding signal,ELF1,"1.17 fold enrichment (6-mer frequency, TF over GST control)"
same,binding signal,EHF,"1.25 fold enrichment (6-mer frequency, TF over GST control)"
same,binding signal,SPI1,"1.25 fold enrichment (6-mer frequency, TF over GST control)"
same,binding signal,SPIB,"1.25 fold enrichment (6-mer frequency, TF over GST control)"
same,binding signal,ELK3,"1.25 fold enrichment (6-mer frequency, TF over GST control)"
same,binding signal,FEV,"1.17 fold enrichment (6-mer frequency, TF over GST control)"
same,binding signal,ETV5,"1.18 fold enrichment (6-mer frequency, TF over GST control)"
same,binding signal,HSF1,"1.03 fold enrichment (6-mer frequency, TF over GST control)"
same,binding signal,SPIC,"1.23 fold enrichment (6-mer frequency, TF over GST control)"
same,binding signal,ELF4,"1.23 fold enrichment (6-mer frequency, TF over GST control)"
same,binding signal,ELK4,"1.27 fold enrichment (6-mer frequency, TF over GST control)"
same,binding signal,ETV2,"1.15 fold enrichment (6-mer frequency, TF over GST control)"
same,binding signal,ELF3,"1.38 fold enrichment (6-mer frequency, TF over GST control)"
same,binding signal,CRX,"1.07 fold enrichment (6-mer frequency, TF over GST control)"
same,binding signal,ETV1,"1.22 fold enrichment (6-mer frequency, TF over GST control)"
